# Only a selection was taken, and hits are over-represented in it overall.
# CapD inh = blocks the Bacillus anthracis CapD enzyme; purified CapD enzyme, fluorescence intensity read-out; stronger effect = lower value; z-score (concentration not given with the values); 140,000 tested, 0.23% active; AID 492967; in the data active = z-score mostly below about -2.9, no sharp cut-off; inactive = mostly above about -1.9
# * = called active by the depositor.
SMILES,CapD inh
CC1(C)CC(=O)C2=C(C1)c1c(ccc3ccccc13)NC2c1ccc(-c2ccccc2Cl)o1 (configuration not stated),22
Cc1cccc(NC(=O)C2CCCCC2)c1C(=O)O,-2*
Cc1noc(/C=C/N(C)C)c1S(=O)(=O)N(C)Cc1ccccc1,-3.2
CC(=O)n1c(=O)c2ccccc2c(=O)n1-c1ccccc1,-4.7*
CCOC(=O)CSc1nc2c([nH]c3ccccc32)c(=O)n1-c1ccc(F)cc1,1.5
Cc1cccc(CCOC(=O)N2CCC(C(=O)c3ccc(Cl)cc3)CC2)c1,-0.16
Nc1ccc(-c2nnc(-c3ccco3)o2)cc1,77
CN1C(=O)NC(=O)/C(=C\C=C\c2ccco2)C1=O,-0.49
O=C1CCCC/C1=C\Nc1ccccc1,-3.5
COc1ccc(Nc2nc3nonc3nc2Nc2ccc(OC)cc2)cc1,-0.88
CCOc1ccc(NC(=O)c2ccc(F)c(S(=O)(=O)N3CCN(c4cccc(C)c4)C(C)C3)c2)cc1 (configuration not stated),-1.2
CN(C)/C=C/C(=N)SCc1c(F)cccc1Cl,-3.8*
CC(C)NC(=O)CN1CCN(C(=O)c2ccc(-c3ccccn3)s2)CC1,1.5
Cc1cccc(C(C)C)c1NC(=O)c1ccncc1,0.065
CCOC(=O)C1=C(N)n2c(s/c(=C/c3ccco3)c2=O)=C(C(=O)OCC)C1c1ccco1 (configuration not stated),-4.2*
COC(=O)C1=CN(Cc2ccc(F)cc2)C=C(C(=O)OC)C1c1cccc(OCc2ccccc2)c1,58
CCSc1nc2ccc(NC(=O)CSCC(=O)Nc3c(C)cccc3C)cc2s1,-0.86
CCOC(=O)c1ccccc1S(N)(=O)=O,0.33
CC(C)CN(CC(C)C)C(=O)c1cc(-c2ccccc2)n[nH]1,-0.1
COC(=O)Cc1nc(Nc2ccc(C)c(F)c2)c2c(C)c(C)sc2n1,0.42
O=C(Nc1ncnc2sc3c(c12)CCCC3)c1ccc(F)cc1,0.5
COc1ccc(N2CCN(C(=O)CC(c3cccc(C)c3)n3cccc3)CC2)cc1 (configuration not stated),-1.8
CN(CC(=O)O)C(=O)Nc1ccc(Cl)cc1Cl,0.13
CC1=NN(c2ccc3c(S(=O)(=O)O)cc(S(=O)(=O)O)cc3c2)C(=O)C1,-6*
COc1ccc(CSc2nc(-c3ccccc3)c(-c3ccccc3)[nH]2)cc1,52
SMILES,CapD inh
CC1C/C(=C\C=C\N(C)C)C(=O)/C(=C/C=C/N(C)C)C1 (configuration not stated),-2.5
CCC(C)N1Cc2ccccc2N(CC)C1c1ccccc1F (configuration not stated),-4.3*
C=CCNC(=O)c1ccc2c(=O)n(Cc3ccco3)c(=S)[nH]c2c1,0.38
CCN1CCN(C(c2cccs2)C(C)NC(=O)C(C)C)CC1 (configuration not stated),-5.4*
Cc1cc(C(=O)O)ccc1-n1c(C)ccc1C,-0.4
Cc1ccc(C(=O)Nc2nnc(CCS(=O)(=O)c3ccc(Br)cc3)s2)cc1,-0.13
CC(N=CC1=C(O)CNC1=O)c1ccccc1 (configuration not stated),-0.04
CC(CC(=O)c1ccccc1)CC(=O)c1ccccc1,-0.18
CN(C)c1ccc(NC(=O)COC(=O)c2cc(Br)ccc2Cl)cc1,-0.24
Cc1ccc(C)n1-c1sccc1C(=O)O,-11*
O=C(CN1CCOCC1)N1CCc2ccccc21,-0.42
O=C(COc1ccccc1)Nc1ccc(-c2cn3cccnc3n2)cc1,98
O=C(O)Cn1c(O)c(C=Nc2ccccc2)sc1=S,-7.4*
CC1CCCCN1C(=O)Cn1ncc2c1-c1ccccc1OC2 (configuration not stated),-4*
O=c1oc(-c2ccco2)ns1,-8.5*
O=C(O)CC/C(=N\Nc1ccc([N+](=O)[O-])cc1)c1ccccc1,-3.6*
CCOC(=O)C1CCN(c2ncc(/C=N/NC(=O)c3ccncc3)s2)CC1,-0.48
COc1cc(C=C2C(=O)NC(=O)NC2=O)ccc1OCc1ccc(C(=O)O)cc1,0.84
Cc1csc(N)c1-c1nc2ccccc2s1,2.9
CC(C)C(C(=O)O)N1C(=O)/C(=C/c2ccccc2)SC1=S (configuration not stated),-2.1
CCCOC(=O)c1cccc(NC(=O)C23CCC(C)(C(=O)O2)C3(C)C)c1 (configuration not stated),0.14
CN(C)N=Nc1ccc(S(=O)(=O)NC(=O)Cc2ccccc2)cc1,-1.4
Cc1[nH]c2ccccc2c1CN1CCN(c2ccc(F)cc2)CC1,0.48
CCC(=O)N1CCc2cc(S(=O)(=O)Nc3ccccc3OC)ccc21,0.41
COc1cccc2c1CCN(Cc1ccccc1)C2=O,0.26
SMILES,CapD inh
CCOC(=O)c1nc(N2CCN(c3ccccn3)CC2)c2c3c(sc2n1)CCCC3,0.1
Cc1ccc(/C=C2/C=CC(=O)O2)o1,-5.2*
N#C/C(=C\Nc1ccc(Br)cc1)c1nc(-c2ccccc2)cs1,-0.33
COC(=O)c1noc(C)c1C(=O)/C=C/N1CCCCC1,8.3
O=C1CN(c2cc(Cl)cc(Cl)c2)C(=O)CN1/N=C/c1cccnc1,-0.81
CCCCNC(=O)C1CCN(Cc2nc(-c3ccc(Cl)cc3)oc2C)CC1,0.18
O=C(O)c1cnn(-c2ccccc2)c1-n1cccc1CNCc1ccc(Cl)cc1,0.13
Cc1c(C(=O)/C=C/N(C)C)nnn1-c1ccccc1,-5.5*
Cc1cc(/C=C2\C(=O)NC(=O)N(c3ccccc3F)C2=O)c(C)n1-c1cc(C(=O)O)cc(C(=O)O)c1,-2.5
O=C(NC(CO)c1ccccc1)c1ccc(Cl)cc1 (configuration not stated),-0.33
COc1ccc(C)cc1NCC(=O)Nc1ncc(Cl)c(C)c1Cl,3.6
COC(=O)CCS(=O)(=O)c1nc(-c2cccs2)cc(C(F)(F)F)n1,-0.2
O=C1CN(/N=C/c2ccc([N+](=O)[O-])o2)C(=O)N1,-0.95
CCOC(=O)c1cc2ccccc2cc1O,-0.5
CCCCCCCCOc1ccc(-n2c(-c3ccc(Cl)cc3)cn3c4c(=O)n(C)c(=O)n(C)c4nc23)cc1,-0.39
CC(=O)Nc1sccc1C(=O)O,0.89
CC1CCCCC1NC(=O)c1ccccc1Cl (configuration not stated),0.31
O=C(C(c1ccccc1)c1ccccc1)N1CCCCC1,-0.03
O=C(c1ccc(F)cc1)c1cc2ccc(O)cc2oc1=O,-6.4*
O=C(O)C1CCC(Cn2c(=S)[nH]c3ccccc3c2=O)CC1 (configuration not stated),0.12
CCN(CC)c1ccc(CNc2ccc3c(c2)ncn3C)cc1,57
O=c1ccc2cc3c([nH]c4ccc(Br)cc43)oc-2c1O,-7.8*
CC(C)n1cc(C#N)c(=O)n(Cc2ccccc2)c1=O,0.075
CCC(=O)Nc1cccc(C(=O)N/N=C/c2c(CO)cnc(C)c2O)c1,1.3
COc1ccccc1/C=C1/SC(=S)NC1=O,-0.59
CN1/C(=C\C=C2C(=O)c3ccccc3C2=O)Sc2ccccc21,-0.57
COC(=O)C(C(=O)OC)C(Nc1ccccc1)c1ccccc1 (configuration not stated),-7.1*
